Measurements published in the supplement of paper PMC4466140.

Biological target: AgAbp1
Assay: SPOT peptide array binding signal intensity (averaged, normalized) (arbitrary units (background-subtracted, floor 0; scale differs between SH3 domains)); higher = stronger binding of the SH3 domain to the peptide
Method in brief: (§1)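 Spot intensities were captured after detection with anti-GST antibody, an HRP-linked anti-mouse secondary and luminol, and quantified with Genespotter. The probes were GST-fused SH3 domains from four yeast species, produced in E. coli BL21(DE3), purified on glutathione Sepharose and incubated at 10 μg/ml overnight at 4°C on cellulose-bound synthetic 15-mer peptides with cysteines replaced by serines. Binding signal is the normalized, background-subtracted spot intensity averaged over replicates, and its arbitrary units differ between domains.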

Row | Binder | SPOT peptide array binding signal intensity
1 | PALPSLPPPPLLNVD | ≤ 0

Biological target: AgBbc1
Assay: as above
Method in brief: as §1

Row | Binder | SPOT peptide array binding signal intensity
2 | PALPSLPPPPLLNVD | 0.5

Biological target: AgBem1-D1
Assay: as above
Method in brief: as §1

Row | Binder | SPOT peptide array binding signal intensity
3 | PALPSLPPPPLLNVD | ≤ 0

Biological target: AgBzz1-D1
Assay: as above
Method in brief: as §1

Row | Binder | SPOT peptide array binding signal intensity
4 | PALPSLPPPPLLNVD | ≤ 0

Biological target: AgBzz1-D2
Assay: as above
Method in brief: as §1

Row | Binder | SPOT peptide array binding signal intensity
5 | PALPSLPPPPLLNVD | 8.5

Biological target: AgCyk3
Assay: as above
Method in brief: as §1

Row | Binder | SPOT peptide array binding signal intensity
6 | PALPSLPPPPLLNVD | ≤ 0

Biological target: AgFus1
Assay: as above
Method in brief: as §1

Row | Binder | SPOT peptide array binding signal intensity
7 | PALPSLPPPPLLNVD | ≤ 0

Biological target: AgHof1
Assay: as above
Method in brief: as §1

Row | Binder | SPOT peptide array binding signal intensity
8 | PALPSLPPPPLLNVD | 1370

Biological target: AgHse1
Assay: as above
Method in brief: as §1

Row | Binder | SPOT peptide array binding signal intensity
9 | PALPSLPPPPLLNVD | ≤ 0

Biological target: AgLsb1
Assay: as above
Method in brief: as §1

Row | Binder | SPOT peptide array binding signal intensity
10 | PALPSLPPPPLLNVD | ≤ 0

Biological target: AgLsb4
Assay: as above
Method in brief: as §1

Row | Binder | SPOT peptide array binding signal intensity
11 | PALPSLPPPPLLNVD | ≤ 0

Biological target: AgMyo5
Assay: as above
Method in brief: as §1

Row | Binder | SPOT peptide array binding signal intensity
12 | PALPSLPPPPLLNVD | 2040

Biological target: AgNbp2
Assay: as above
Method in brief: as §1

Row | Binder | SPOT peptide array binding signal intensity
13 | PALPSLPPPPLLNVD | ≤ 0

Biological target: AgRvs167
Assay: as above
Method in brief: as §1

Row | Binder | SPOT peptide array binding signal intensity
14 | PALPSLPPPPLLNVD | ≤ 0

Biological target: AgSho1
Assay: as above
Method in brief: as §1

Row | Binder | SPOT peptide array binding signal intensity
15 | PALPSLPPPPLLNVD | 77.5

Biological target: AgSla1-D1-D2
Assay: as above
Method in brief: as §1

Row | Binder | SPOT peptide array binding signal intensity
16 | PALPSLPPPPLLNVD | ≤ 0

Biological target: AgSla1-D3
Assay: as above
Method in brief: as §1

Row | Binder | SPOT peptide array binding signal intensity
17 | PALPSLPPPPLLNVD | ≤ 0

Biological target: CaAbp1-D1
Assay: as above
Method in brief: as §1

Row | Binder | SPOT peptide array binding signal intensity
18 | PALPSLPPPPLLNVD | 12

Biological target: CaAbp1-D2
Assay: as above
Method in brief: as §1

Row | Binder | SPOT peptide array binding signal intensity
19 | PALPSLPPPPLLNVD | 22

Biological target: CaBbc1
Assay: as above
Method in brief: as §1

Row | Binder | SPOT peptide array binding signal intensity
20 | PALPSLPPPPLLNVD | ≤ 0

Biological target: CaBem1-D1
Assay: as above
Method in brief: as §1

Row | Binder | SPOT peptide array binding signal intensity
21 | PALPSLPPPPLLNVD | ≤ 0

Biological target: CaBzz1-D1
Assay: as above
Method in brief: as §1

Row | Binder | SPOT peptide array binding signal intensity
22 | PALPSLPPPPLLNVD | ≤ 0

Biological target: CaBzz1-D2
Assay: as above
Method in brief: as §1

Row | Binder | SPOT peptide array binding signal intensity
23 | PALPSLPPPPLLNVD | 1

Biological target: CaCyk3
Assay: as above
Method in brief: as §1

Row | Binder | SPOT peptide array binding signal intensity
24 | PALPSLPPPPLLNVD | ≤ 0

Biological target: CaFus1
Assay: as above
Method in brief: as §1

Row | Binder | SPOT peptide array binding signal intensity
25 | PALPSLPPPPLLNVD | ≤ 0

Biological target: CaHof1
Assay: as above
Method in brief: as §1

Row | Binder | SPOT peptide array binding signal intensity
26 | PALPSLPPPPLLNVD | 1170

Biological target: CaHse1
Assay: as above
Method in brief: as §1

Row | Binder | SPOT peptide array binding signal intensity
27 | PALPSLPPPPLLNVD | 0.25

Biological target: CaLsb1
Assay: as above
Method in brief: as §1

Row | Binder | SPOT peptide array binding signal intensity
28 | PALPSLPPPPLLNVD | 0.25

Biological target: CaLsb4
Assay: as above
Method in brief: as §1

Row | Binder | SPOT peptide array binding signal intensity
29 | PALPSLPPPPLLNVD | ≤ 0

Biological target: CaMyo5
Assay: as above
Method in brief: as §1

Row | Binder | SPOT peptide array binding signal intensity
30 | PALPSLPPPPLLNVD | 293

Biological target: CaNbp2
Assay: as above
Method in brief: as §1

Row | Binder | SPOT peptide array binding signal intensity
31 | PALPSLPPPPLLNVD | ≤ 0

Biological target: CaRvs167
Assay: as above
Method in brief: as §1

Row | Binder | SPOT peptide array binding signal intensity
32 | PALPSLPPPPLLNVD | ≤ 0

Biological target: CaRvs167-3
Assay: as above
Method in brief: as §1

Row | Binder | SPOT peptide array binding signal intensity
33 | PALPSLPPPPLLNVD | ≤ 0

Biological target: CaSho1
Assay: as above
Method in brief: as §1

Row | Binder | SPOT peptide array binding signal intensity
34 | PALPSLPPPPLLNVD | 8.5

Biological target: CaSla1-D1-D2
Assay: as above
Method in brief: as §1

Row | Binder | SPOT peptide array binding signal intensity
35 | PALPSLPPPPLLNVD | ≤ 0

Biological target: CaSla1-D3
Assay: as above
Method in brief: as §1

Row | Binder | SPOT peptide array binding signal intensity
36 | PALPSLPPPPLLNVD | ≤ 0

Biological target: ScAbp1
Assay: as above
Method in brief: as §1

Row | Binder | SPOT peptide array binding signal intensity
37 | PALPSLPPPPLLNVD | ≤ 0

Biological target: ScBbc1
Assay: as above
Method in brief: as §1

Row | Binder | SPOT peptide array binding signal intensity
38 | PALPSLPPPPLLNVD | ≤ 0

Biological target: ScBem1-D1
Assay: as above
Method in brief: as §1

Row | Binder | SPOT peptide array binding signal intensity
39 | PALPSLPPPPLLNVD | ≤ 0

Biological target: ScBzz1-D1
Assay: as above
Method in brief: as §1

Row | Binder | SPOT peptide array binding signal intensity
40 | PALPSLPPPPLLNVD | 15.5

Biological target: ScBzz1-D2
Assay: as above
Method in brief: as §1

Row | Binder | SPOT peptide array binding signal intensity
41 | PALPSLPPPPLLNVD | 10.5

Biological target: ScCyk3
Assay: as above
Method in brief: as §1

Row | Binder | SPOT peptide array binding signal intensity
42 | PALPSLPPPPLLNVD | ≤ 0

Biological target: ScFus1
Assay: as above
Method in brief: as §1

Row | Binder | SPOT peptide array binding signal intensity
43 | PALPSLPPPPLLNVD | ≤ 0

Biological target: ScHof1
Assay: as above
Method in brief: as §1

Row | Binder | SPOT peptide array binding signal intensity
44 | PALPSLPPPPLLNVD | 3250

Biological target: ScHse1
Assay: as above
Method in brief: as §1

Row | Binder | SPOT peptide array binding signal intensity
45 | PALPSLPPPPLLNVD | 128

Biological target: ScLsb1
Assay: as above
Method in brief: as §1

Row | Binder | SPOT peptide array binding signal intensity
46 | PALPSLPPPPLLNVD | ≤ 0

Biological target: ScLsb2
Assay: as above
Method in brief: as §1

Row | Binder | SPOT peptide array binding signal intensity
47 | PALPSLPPPPLLNVD | ≤ 0

Biological target: ScLsb3
Assay: as above
Method in brief: as §1

Row | Binder | SPOT peptide array binding signal intensity
48 | PALPSLPPPPLLNVD | 6.5

Biological target: ScLsb4
Assay: as above
Method in brief: as §1

Row | Binder | SPOT peptide array binding signal intensity
49 | PALPSLPPPPLLNVD | ≤ 0

Biological target: ScMyo3
Assay: as above
Method in brief: as §1

Row | Binder | SPOT peptide array binding signal intensity
50 | PALPSLPPPPLLNVD | 1950

Biological target: ScMyo5
Assay: as above
Method in brief: as §1

Row | Binder | SPOT peptide array binding signal intensity
51 | PALPSLPPPPLLNVD | 1820

Biological target: ScNbp2
Assay: as above
Method in brief: as §1

Row | Binder | SPOT peptide array binding signal intensity
52 | PALPSLPPPPLLNVD | ≤ 0

Biological target: ScPex13
Assay: as above
Method in brief: as §1

Row | Binder | SPOT peptide array binding signal intensity
53 | PALPSLPPPPLLNVD | ≤ 0

Biological target: ScRvs167
Assay: as above
Method in brief: as §1

Row | Binder | SPOT peptide array binding signal intensity
54 | PALPSLPPPPLLNVD | ≤ 0

Biological target: ScSho1
Assay: as above
Method in brief: as §1

Row | Binder | SPOT peptide array binding signal intensity
55 | PALPSLPPPPLLNVD | 542

Biological target: ScSla1-D1-D2
Assay: as above
Method in brief: as §1

Row | Binder | SPOT peptide array binding signal intensity
56 | PALPSLPPPPLLNVD | ≤ 0

Biological target: ScSla1-D3
Assay: as above
Method in brief: as §1

Row | Binder | SPOT peptide array binding signal intensity
57 | PALPSLPPPPLLNVD | 1.25

Biological target: SpAbp1-D1
Assay: as above
Method in brief: as §1

Row | Binder | SPOT peptide array binding signal intensity
58 | PALPSLPPPPLLNVD | ≤ 0

Biological target: SpBbc1
Assay: as above
Method in brief: as §1

Row | Binder | SPOT peptide array binding signal intensity
59 | PALPSLPPPPLLNVD | 1

Biological target: SpBzz1-D1
Assay: as above
Method in brief: as §1

Row | Binder | SPOT peptide array binding signal intensity
60 | PALPSLPPPPLLNVD | 94

Biological target: SpBzz1-D2
Assay: as above
Method in brief: as §1

Row | Binder | SPOT peptide array binding signal intensity
61 | PALPSLPPPPLLNVD | 1

Biological target: SpCyk3
Assay: as above
Method in brief: as §1

Row | Binder | SPOT peptide array binding signal intensity
62 | PALPSLPPPPLLNVD | ≤ 0

Biological target: SpHof1
Assay: as above
Method in brief: as §1

Row | Binder | SPOT peptide array binding signal intensity
63 | PALPSLPPPPLLNVD | ≤ 0

Biological target: SpHof1-2
Assay: as above
Method in brief: as §1

Row | Binder | SPOT peptide array binding signal intensity
64 | PALPSLPPPPLLNVD | 1210

Biological target: SpHof1-3
Assay: as above
Method in brief: as §1

Row | Binder | SPOT peptide array binding signal intensity
65 | PALPSLPPPPLLNVD | 326

Biological target: SpHse1
Assay: as above
Method in brief: as §1

Row | Binder | SPOT peptide array binding signal intensity
66 | PALPSLPPPPLLNVD | ≤ 0

Biological target: SpLsb1
Assay: as above
Method in brief: as §1

Row | Binder | SPOT peptide array binding signal intensity
67 | PALPSLPPPPLLNVD | ≤ 0

Biological target: SpLsb4
Assay: as above
Method in brief: as §1

Row | Binder | SPOT peptide array binding signal intensity
68 | PALPSLPPPPLLNVD | ≤ 0

Biological target: SpMyo1
Assay: as above
Method in brief: as §1

Row | Binder | SPOT peptide array binding signal intensity
69 | PALPSLPPPPLLNVD | 1260

Biological target: SpNbp2
Assay: as above
Method in brief: as §1

Row | Binder | SPOT peptide array binding signal intensity
70 | PALPSLPPPPLLNVD | ≤ 0

Biological target: SpPex13
Assay: as above
Method in brief: as §1

Row | Binder | SPOT peptide array binding signal intensity
71 | PALPSLPPPPLLNVD | ≤ 0

Biological target: SpRvs167
Assay: as above
Method in brief: as §1

Row | Binder | SPOT peptide array binding signal intensity
72 | PALPSLPPPPLLNVD | 0.5

Biological target: SpSla1-D1-D2
Assay: as above
Method in brief: as §1

Row | Binder | SPOT peptide array binding signal intensity
73 | PALPSLPPPPLLNVD | ≤ 0

Biological target: SpSla1-D3
Assay: as above
Method in brief: as §1

Row | Binder | SPOT peptide array binding signal intensity
74 | PALPSLPPPPLLNVD | ≤ 0
